Each structure is given as a SMILES string. In all, about 16,000 compounds went through this assay and about 5,700 (36%) were called active. Another 24% or so got no clear call; they are omitted. The list shows a part of the results. A number with no mark means an inactive call. The call rests on the fitted dose curve; in most records, active means well fitted curve in the direction sought with a large enough effect; inconclusive means small, poorly fitted or top-dose-only effect, or effect the other way; inactive means no such curve, though single readings can be large or run the other way.
On the % scale 0 is the no-effect control and ±100 the full control effect.

For this test, the target named is Cytochrome P450 1A2 (Homo sapiens) (UniProt P05177). In words: Cytochrome panel assay with activity outcomes. As to conditions: recombinant CYP, pro-luciferin dealkylation, luminescence, p450-cyp1a2; series mostly up to 57.1 µM.
Chain of Cytochrome P450 1A2 (Homo sapiens) (P05177 whole entry, looked up): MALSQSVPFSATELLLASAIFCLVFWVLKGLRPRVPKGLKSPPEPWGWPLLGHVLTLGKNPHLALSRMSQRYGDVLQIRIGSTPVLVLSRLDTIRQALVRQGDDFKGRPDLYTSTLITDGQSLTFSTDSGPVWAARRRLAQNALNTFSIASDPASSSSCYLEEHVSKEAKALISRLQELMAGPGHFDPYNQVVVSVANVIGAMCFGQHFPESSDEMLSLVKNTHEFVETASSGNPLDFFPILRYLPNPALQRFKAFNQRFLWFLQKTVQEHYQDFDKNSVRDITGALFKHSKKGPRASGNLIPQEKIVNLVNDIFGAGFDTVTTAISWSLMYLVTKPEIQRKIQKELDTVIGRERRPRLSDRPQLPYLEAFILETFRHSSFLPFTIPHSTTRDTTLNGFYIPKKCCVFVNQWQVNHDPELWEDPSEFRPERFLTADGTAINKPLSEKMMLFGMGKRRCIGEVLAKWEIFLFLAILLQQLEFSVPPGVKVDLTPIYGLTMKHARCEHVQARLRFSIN
Take `CC(=O)OCC(=O)[C@@]1(O)CC[C@@H]2[C@H]3CCC4=CC(=O)CC[C@]4(C)[C@]3(F)[C@@H](O)C[C@@]21C`: the AC50 entry is “inactive”.
Still for that read-out and setting: to `CCN(CC)S(=O)(=O)N1CCC(C(=O)NCc2ccc(C)cc2)CC1` belongs “inactive”; to `CCOCCCN1C(=O)CN(C2CCCCCC2)C(=O)C1c1ccc(OC)cc1` (stereo not given), “inactive”.
Consider `CS(=O)(=O)N1CCC[C@@]2(CCN(c3ncccn3)C2)C1`, for which the AC50 result was “inactive”.
Consider `Cc1ccc(C)n1NC(=O)c1ccccc1`, for which the AC50 entry is “inactive”.
Same read-out and setting: then `Cc1ccc(NC(=O)c2cc([N+](=O)[O-])ccc2NCc2cccnc2)cc1Cl`, with 0.126 µM (active).
With `O=C(COc1cccc2ccccc12)N1c2ccccc2CCc2ccccc21`, the AC50 is 6.31 µM (active).
Take `N=C(N)CCNC(=O)[C@@H]1CCC(N)=N1`: the activity, negative = inhibition is -3.4% [at 2.29 µM].
With `COc1ccc(NC(=O)N2CCC3(CC2)CCN(C(=O)c2cccn2C)CC3)cc1`, the AC50 result was “inactive”.
As to `Clc1ccc(Sc2ccc(/C=N/n3cnnc3)o2)cc1`, the AC50 was 14.1 µM (active).
The same measure, in the same setting: to `O=C(C1CCN(S(=O)(=O)N2CCOCC2)CC1)N1CCN(Cc2ccccc2)CC1` belongs “inactive”; to `COCC(=O)N1CCC[C@@]2(CCN(Cc3ccccc3OC)C2)C1`, “inactive”.
Regarding `O=C(O)c1cccc(C(=O)O)c1S(=O)Cc1ccccc1` (stereo not given), the activity, negative = inhibition is -2.43% [at 11.4 µM].
Consider `CCCC[C@@H]1CN2[C@H](c3ccc(Br)cc3)[C@@H](C)CC[C@H]2C(=O)O1`, for which the activity, negative = inhibition was -6.09% [at 11.4 µM].
In the case of `Cc1cc(NC(=S)Nc2ccccc2)ccc1Br`, the AC50 was 5.62 µM (active).
The same measure, in the same setting: to `CC(C)(Oc1ccc([C@@H]2CC2(Cl)Cl)cc1)C(=O)O` belongs “inactive”.
Still for that read-out and setting: then `O=S(=O)(NCCCCCCc1ccccc1)c1cccc2c(Cl)cccc12`, with 15.8 µM (active).
The same measure, in the same setting: then `Cc1cccc(C)c1NC(=O)c1cc2c(=O)c3ccccc3oc2nc1C(F)(F)F`, with “inactive”; and `NCCSCCc1ccccc1`, with 5.01 µM (active).
For the compound `O=C(Nc1cccc(NC(=O)c2ccccc2[N+](=O)[O-])n1)c1ccccc1[N+](=O)[O-]`, the half-maximal activity concentration (AC50) is 8.91 µM (active).
On the same count and under the same terms, then `Cc1nonc1NC(=O)OCCN1CCOC1=O`, with “inactive”.
For `Cc1cc(C)cc(N(C(=O)Cc2cccs2)C(C(=O)NC2CCCCC2)c2ccccn2)c1` (stereo not given), the AC50 result was “inactive”.
On the same count and under the same terms, then `Cc1ccc(NC(=O)c2cc(N3C(=O)C4CC=CCC4C3=O)ccc2N2CCOCC2)cc1Cl` (stereo not given), with 6.31 µM (active).
On the same count and under the same terms, to `Clc1ccccc1-c1nc(N2CCNCC2)c2ccccc2n1` belongs 2.51 µM (active); to `CC(C)CN1CCCC2(CCN(C(=O)c3csnn3)CC2)C1`, “inactive”.
Consider `N#CCCn1c(=O)c(CCc2ccccc2)nc2cnc(Nc3ccccc3)nc21`, for which the AC50 result is “inactive”.
Same read-out and setting: then `CSC1(SC2=NCCN2)SC2(NCCN2)S1`, with 0.398 µM (active); and `Cc1cccc(N(CC(=O)N2CCOCC2)S(C)(=O)=O)c1`, with “inactive”.
On to `O=C(NNC(=S)NCc1ccco1)c1ccc(Cl)s1`, for which the half-maximal activity concentration (AC50) is 22.4 µM (active).
Consider `CC1CCN(CCOc2cc(Cl)ccc2Cl)CC1`, for which the concentration at half-maximal activity (AC50) is 8.91 µM (active).
As to `O=C1[C@H]2[C@H]3[C@H](O)[C@H](O)C/C(=N/OC[C@@H](O)COCc4ccco4)[C@H]3CC[C@@H]2C(=O)N1C[C@@H]1CCCO1`, the activity, negative = inhibition was -17.3% [at 11.4 µM].
Regarding `CC1CCc2cc(F)ccc2N1C(=O)CSc1nnc2c(n1)[nH]c1ccc(F)cc12` (stereo not given), the concentration at half-maximal activity (AC50) is 0.501 µM (active).
Same read-out and setting: to `COc1cccc(-c2cncnc2NCc2cccc(C)c2)c1` belongs 2 µM (active); to `O=C(NCc1ccco1)c1nc2c(nnn2Cc2cccc(Cl)c2)c(=O)[nH]1`, “inactive”.
Still for that read-out and setting: to `CCCCN1CCC(CCC(=O)c2cc(Cl)c(N)cc2OC)CC1` belongs “inactive”; to `CCC/C=C(\CCC)C(NS(=O)(=O)c1ccc(C(F)(F)F)cc1)c1ccc(-c2ccccc2)cc1` (stereo not given), “inactive”.
As to `CCNc1ncc2nc(-c3ccc(Cl)cc3)c(=O)n(Cc3cccc(OC)c3)c2n1`, the AC50 entry was “inactive”.
Same read-out and setting: to `Cc1cccc(NC(=S)N(CCc2nc3cc(C)c(C)cc3[nH]2)Cc2cccnc2)c1` belongs 14.1 µM (active).
As to `N#CCCSC(=S)[C@H]1CCCC1=N`, the concentration at half-maximal activity (AC50) was 3.16 µM (active).
On the same count and under the same terms, to `Cc1noc(C)c1-c1cncnc1NC1CC1` belongs “inactive”.
Same read-out and setting: then `CCCCc1ccc(NC(=S)NCc2cccs2)cc1`, with 8.91 µM (active).
`O=c1[nH]c(SCc2c(Cl)c(Cl)c(Cl)c(Cl)c2Cl)nc(=S)[nH]1`: the half-maximal activity concentration (AC50) is 1 µM (active).
Same read-out and setting: to `N#CC1=C(SCC(N)=O)NC2=C(C(=O)c3ccccc32)C1c1ccc(Cl)cc1` (stereo not given) belongs 0.631 µM (active); to `Nc1ccc(N2C(=O)c3ccccc3C2=O)c(Cl)c1`, “inactive”; to `COc1ccc(-n2c(CNc3ccc(C)cc3)nnc2SCC(=O)Nc2nc(-c3ccccc3)cs2)cc1`, “inactive”.
Regarding `COc1cccc(/C(O)=C2/C(=O)C(=O)N(Cc3cccnc3)C2c2ccco2)c1` (stereo not given), the AC50 entry is “inactive”.
On the same count and under the same terms, to `O=C(Oc1ccccc1)N1CCC[C@@]2(CCN(c3ncccn3)C2)C1` belongs 12.6 µM (active); to `COc1ccc(C(=O)Nc2scc(-c3ccc(Cl)cc3Cl)c2C(N)=O)cc1`, 0.447 µM (active).
On the same count and under the same terms, then `COc1ccc2cc3cc(C(=O)Nc4ccc5c(c4)OCO5)oc3nc2c1`, with 0.501 µM (active); and `Cc1ccccc1-c1nc(N2CCOCC2)c2ccccc2n1`, with 2 µM (active); and `Cc1cc(C)c(S(C)(=O)=O)c(Oc2ccc(F)cc2)n1`, with 10 µM (active).
The same measure, in the same setting: then `O=C(O)CC(c1ccccc1)n1cnnn1` (stereo not given), with “inactive”.
On to `O=C(CSc1n[nH]c(-c2ccccc2O)n1)N1CCCc2ccccc21`, for which the half-maximal activity concentration (AC50) is 2 µM (active).
As for `COc1ccc(CCNC(=O)CC(NS(=O)(=O)c2ccc(NC(C)=O)cc2)C(C)C)cc1OC` (stereo not given), the AC50 entry was “inactive”.
For `C#CCCCO/N=C1/[C@H]2O[C@@H]2[C@@H](O)[C@H]2[C@H]1CCn1c(=O)n(C)c(=O)n12`, the activity, negative = inhibition is -0.0514% [at 11.4 µM].
Turning to `O=C(/C=C/c1ccccc1Cl)NCCN1CCOCC1`, the AC50 entry was “inactive”.
Regarding `CC(C)NC(=O)N1CC[C@@]2(CCCN(C(=O)c3cc(C(F)(F)F)cc(C(F)(F)F)c3)C2)C1`, the AC50 entry is “inactive”.
With `CCc1cc(C(c2ccccc2OC)N2CCOCC2)c(NC(=O)c2ccccc2)s1` (stereo not given), the AC50 entry is “inactive”.
Same read-out and setting: then `CCOC(=O)c1c(C)[nH]c(C(=O)OCC(=O)NC2CCS(=O)(=O)C2)c1C` (stereo not given), with 12.6 µM (active).
The same measure, in the same setting: to `CC(C)n1nnnc1SCC(=O)NCCc1ccccc1` belongs 12.6 µM (active).
For `CCOC(=O)c1nnn(-c2nonc2N)c1-c1ccccc1`, the AC50 is 0.891 µM (active).
Still for that read-out and setting: then `c1ccc(-c2noc(CSc3nnnn3C3CCCCC3)n2)cc1`, with 2.24 µM (active).
Same read-out and setting: then `CCCCCCCCCCCCCCCCCC(=O)O[C@H](CC(=O)O)C[N+](C)(C)C`, with “inactive”.
As for `Nc1ccn([C@H]2O[C@@H](COP(=O)(O)O)[C@@H](O)[C@H]2O)c(=O)n1`, the activity, negative = inhibition is -23.3% [at 11.4 µM].
For `O=C1C2ON(c3ccccc3)C(c3ccncc3)C2C(=O)N1c1ccccc1` (stereo not given), the AC50 entry was “inactive”.
The same measure, in the same setting: then `CCOc1ccccc1/C=C(\C#N)C(N)=O`, with 2 µM (active); and `CO[C@]1(NC(=O)[C@H](C(=O)O)c2ccc(O)cc2)C(=O)N2C(C(=O)O)=C(CSc3nnnn3C)CO[C@H]21`, with “inactive”; and `CC(C)(C)C(=O)Nc1ccnc(-c2cccnc2)n1`, with 2.24 µM (active).
The same measure, in the same setting: to `CNC(=O)NC(=O)CSc1nnc(-c2ccco2)n1Cc1ccccc1` belongs “inactive”; to `CCC(CC)c1nnc(NC(=O)COc2ccc3c(C)cc(=O)oc3c2)s1`, “inactive”; to `CNc1ccnc(-c2ccccc2OC)n1`, 5.01 µM (active).
Same read-out and setting: to `CC(C)N(CCNC(=O)C1CCN(S(=O)(=O)N2CCOCC2)CC1)Cc1ccccc1` belongs “inactive”.
Consider `COc1ccc(O[C@H]2C=C[C@@H](c3ccccc3)O[C@@H]2CON=C(C)C)cc1`, for which the activity, negative = inhibition was -2.27% [at 11.4 µM].
Still for that read-out and setting: then `O=P(O)(O)O[C@@H]1O[C@H](CO)[C@@H](O)[C@H](O)[C@@H]1O`, with -16.5% [at 11.4 µM].
Take `CCc1ccc(NC(=S)N2CCN(c3cccc(C(F)(F)F)c3)CC2)cc1`: the AC50 entry was “inactive”.
Same read-out and setting: then `CCn1ccc(C(=O)NC2=C(C#N)CCC2)n1`, with 6.31 µM (active); and `CCc1ccc(C(CC(=O)c2ccc(Cl)cc2)C(=O)O)cc1` (stereo not given), with “inactive”; and `O=C(O/N=C\c1ccc(N2CCCCC2)c([N+](=O)[O-])c1)c1c(F)cccc1F`, with 0.708 µM (active).
Same read-out and setting: to `CCOC(=O)c1sc(NC(=O)CCCCCN2C(=O)c3cccc4cccc(c34)C2=O)nc1C` belongs 25.1 µM (active); to `CN1CCN(c2ncc3nc(CCc4ccccc4)c(=O)n(Cc4ccc(F)cc4)c3n2)CC1`, “inactive”; to `CSc1nc2nc3c(c(=O)n2[nH]1)CN(Cc1ccccc1)CC3`, 3.16 µM (active).
The same measure, in the same setting: to `COc1ccc2cc(CCC(C)=O)ccc2c1` belongs 0.398 µM (active); to `COc1ccccc1NC(=O)Cn1cncc1-c1ccc([N+](=O)[O-])cc1`, “inactive”.
For `CCCC[C@@H]1C[C@H]1C(NC(=O)c1cccs1)c1ccc(Cl)cc1` (stereo not given in full), the concentration at half-maximal activity (AC50) was 1 µM (active).
Regarding `CCOc1ccc2nc3cc(N=Nc4ccc(N)nc4N)ccc3c(N)c2c1`, the half-maximal activity concentration (AC50) was 0.794 µM (active).
Turning to `CC(=O)OC[C@@H]1O[C@@H](O/N=C2/C[C@@H](O)[C@@H](O)[C@@H]3[C@@H]4C(=O)N([C@@H](C)c5ccccc5)C(=O)[C@H]4CC[C@@H]23)[C@H](OC(C)=O)[C@H](OC(C)=O)[C@@H]1OC(C)=O`, the activity, negative = inhibition is 4.64% [at 11.4 µM].
Same read-out and setting: to `O=CN[C@@H](Cc1cnc[nH]1)C(=O)O` belongs -8.82% [at 11.4 µM].
For the compound `CN(C)c1ccc(-c2ccc3ncnc(NCc4ccccc4)c3c2)cc1`, the concentration at half-maximal activity (AC50) was 0.501 µM (active).
Take `COCCNc1cc(-c2c(C)noc2C)ncn1`: the AC50 was 10 µM (active).
With `CN(C)c1nccc(N(Cc2ccccc2)Cc2ccccc2)c1C#N`, the half-maximal activity concentration (AC50) is 11.2 µM (active).
Same read-out and setting: to `CCCc1nnc(SCC(=O)N2CCCCC2C)n1CC1CCCO1` (stereo not given) belongs “inactive”.
Same read-out and setting: then `O=C(COc1ccc([N+](=O)[O-])cc1)NN=C1CCCC1`, with 12.6 µM (active); and `COc1ccc(CCC(C)Nc2cccc(F)c2)cc1` (stereo not given), with 3.55 µM (active); and `CCOC(=O)c1c(C)nc2sc3c(=O)n(-c4ccc(C)cc4)cnc3c2c1-c1ccc(OC)cc1`, with “inactive”.
Consider `COc1ccc(NC(=O)N2CCC3(CC2)CCN(S(C)(=O)=O)CC3)cc1`, for which the AC50 result is “inactive”.

The term AC50 denotes the concentration at which the activity in the assay is half-maximal.

For the origin of these results see PubChem BioAssay AID1851 (National Center for Advancing Translational Sciences (NCATS), 2009).
